# Assay results from PubChem BioAssay AID2315 (National Center for Advancing Translational Sciences (NCATS), 2010).
# The campaign covered roughly 290,000 compounds. About 27,000 (9.3%) were called active. Cut-off read from the data, not from the text of the source: active = inhibition mostly above about 28% (no sharp cut-off); inactive = mostly below about 43%. The entries come from a sample that favours actives as a whole.
# Assay: A qHTS for Small Molecule Inhibitors of Shiga Toxin; note: 0% is about no effect
# Conditions: Vero cells, Shiga toxin protein synthesis inhibition reporter; at 38.7 µM, hits give high values
row,SMILES,inhibition
1,Cc1cccc(OCC(=O)Nc2ccccc2F)c1,74.7% (active)
2,CC(=O)c1c(Nc2ccccc2)sc(C(=O)c2ccccc2)c1C,-8.12% (inactive)
3,COc1ccc(NC(=O)c2sc(N)nc2-c2ccccc2)cc1,9.77% (inactive)
4,C=CCc1ccccc1OCC(O)CN1CCN(CCO)CC1 (stereo unspecified),-5.91% (inactive)
5,Cc1ccc(C)c(OCCC(=O)OCC(=O)N2CCN(c3ccccc3)CC2)c1,-5.02% (inactive)
6,COc1ccccc1OCC(=O)O/N=C(\N)c1ccccn1,55.8% (active)
7,Cc1cccc(-c2nc(Nc3ccc(O)cc3)c3ccccc3n2)c1,-1.6% (inactive)
8,CCOc1cc(CN2CCCC(CO)(Cc3ccc(F)cc3F)C2)ccc1OC (stereo unspecified),1.36% (inactive)
9,Cc1cccc(CCNS(=O)(=O)c2ccc3c(c2)NC(=O)CO3)c1,-6.16% (inactive)
10,Nc1ncc(CN2CCCC(C(=O)Nc3ccc(-c4ccco4)cc3)C2)cn1 (stereo unspecified),1.36% (inactive)
11,CC(C)n1c(COc2ccccc2)nc2ccccc21,-5.6% (inactive)
12,O=C(NC(=S)Nc1cccc(-c2ccc(CO)o2)c1)c1cccs1,127% (active)
13,Cc1ccc(NC(=S)NCc2ccccc2Cl)c(C)c1,-19.8% (inactive)
14,COc1cccc(NC(=O)N2C3CCCC2CC(NC(C)=O)C3)c1 (stereo unspecified),-2.41% (inactive)
15,CSCC[C@H](NC(=O)N1CCn2c1nc1ccccc12)C(=O)NC1CCCCC1,21.5% (inactive)
16,O=C(Nc1cccc2ccccc12)c1onc2c1CCCC2,80.7% (active)
17,COc1ccccc1N(CC(=O)Nc1ccccc1C(=O)N1CCCC1)S(C)(=O)=O,-2.57% (inactive)
18,Fc1ccc2nc(N3CCCCC3)sc2c1,82% (active)

row,SMILES,inhibition
1,COc1cccc(NC(=O)C(=O)c2cn(CC(=O)N3CCOCC3)c3ccccc23)c1,92.3% (active)
2,COc1cnc(-c2ccccn2)nc1Oc1ccc(C(C)(C)C)cc1,1.11% (inactive)
3,Cc1nn(CC(=O)Nc2nc3ccccc3s2)c(C)c1[N+](=O)[O-],26.1% (inactive)
4,CN(c1ccccc1)c1ccc(/C=c2\s/c(=C(/C#N)C(=O)C(C)(C)C)n(Cc3ccco3)c2=O)cc1,-15.7% (inactive)
5,COc1ccc(N2CCN(CCNC(=O)Nc3cc(Cl)ccc3Cl)CC2)cc1,4.24% (inactive)
6,CCCC(=O)N1CCN(c2nnc(-c3ccc(C)cc3)c3ccccc23)CC1,-11.9% (inactive)
7,Cc1ccccc1-n1c(C)cc(/C=C2\NC(=O)NC2=O)c1C,55.3% (active)
8,CCOC(=O)c1c(NC(=O)c2ccc(S(=O)(=O)N(C)CC3CCCO3)cc2)sc2c1CC(C)(C)NC2(C)C (stereo unspecified),-9.62% (inactive)
9,COc1ccc(Nc2ncnc3sc(-c4ccccc4)cc23)c(OC)c1,4.65% (inactive)
10,CC(=N\NC(=O)c1cc(Br)ccc1O)/C(=N/O)C(=O)Nc1ccccc1,27.5% (inactive)
11,CN1CCN(S(=O)(=O)c2ccc(NC(=S)NC(=O)C3CC3)cc2)CC1,11.7% (inactive)
12,O=C1NC(c2cccc(Cl)c2)Nc2ccccc21 (stereo unspecified),18.4% (inactive)
13,Cc1cccc(NC(=S)NC(=O)c2ccc(Br)o2)c1,105% (active)
14,COc1ccc2nc(Nc3nc(-c4cc5ccccc5oc4=O)cs3)sc2c1,61.7% (inactive)
15,O=C(NCc1ccccc1)c1onc(CSc2nc3ccccc3[nH]2)c1C(=O)NCc1ccccc1,-3.72% (inactive)
16,COc1cccc(C(=O)NC(=O)Nc2nc(C)cc(C(F)(F)F)n2)c1,4.77% (inactive)
17,O=C(Nc1cccc(-c2cscn2)c1)C1CCN(Cc2ccsc2)CC1,-4.07% (inactive)
18,CC1=C(C(=O)Nc2ccccc2)S(=O)(=O)CCO1,31.9% (inactive)
